Assay outcomes: PubChem, several laboratories
Bcl-xL primary: inhibitors of human Bcl-xL; Q07817; GST-Bcl-xL / FITC-Bim BH3 peptide fluorescence polarization; inhibition, % at 10.9 µM; actives 0.7% (n = 320,000);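 active = inhibition above the mean of all tested compounds plus 3 SD, cutoff set per campaign, cut at about 30% in these data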;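 also: 0% = DMSO wells and 100% = unlabeled Bim-BH3 peptide competitor; inhibitors lower millipolarization by displacing the labeled peptide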
Target sequence (Q07817 whole entry, looked up): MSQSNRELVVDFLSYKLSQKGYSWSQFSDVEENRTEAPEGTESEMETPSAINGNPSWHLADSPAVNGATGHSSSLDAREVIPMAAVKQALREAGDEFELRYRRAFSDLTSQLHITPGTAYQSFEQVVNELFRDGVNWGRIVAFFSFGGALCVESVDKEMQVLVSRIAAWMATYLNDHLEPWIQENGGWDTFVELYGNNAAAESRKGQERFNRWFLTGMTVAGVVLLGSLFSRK
MCL1-BIM inh: disrupts human MCL1 binding to BIM-BH3 peptide; Q07820; GST-MCL1 / FITC-Bim-BH3 fluorescence polarization; inhibition, % at 10.9 µM; actives 0.68% (n = 320,000); AID 2057;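 active = inhibition above the mean inhibition of all tested compounds plus 3 SD, set per campaign, cut at about 40% in these data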;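 also: 0% = DMSO wells and 100% = unlabeled Bim-BH3 peptide control; higher means more loss of mP so more displacement of Bim peptide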
Mcl1-Noxa inh: disrupts binding of human Mcl-1 to Noxa peptide | Q07820 | actives 1.5% (n = 220,000) | inhibition, % at 21.7 µM | TR-FRET Mcl-1/Noxa peptide binding, 2 h;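 active = compounds that cut the protein-peptide binding signal by more than 50% relative to plate controls in a single-dose test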;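 also: His-tagged Mcl-1 with rhodamine Noxa BH3 peptide and terbium anti-His antibody; 0% = Mcl-1 plus Noxa peptide wells and 100% = peptide-only wells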
Mcl-1 Bim block: inhibitors of Bim-Mcl-1 interaction, human; Bead-based flow cytometry, Bim peptide-Mcl-1 binding; AID 1009; Q07820; inhibition, % at 10 µM; actives 0.1% (n = 190,000); in the data active = inhibition above about 40%;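 also: 0% = no compound tracer wells and 100% = peptide blocker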
Mcl1 Bid PPI: Mcl-1/Bid interaction inhibition | Q07820 | TR-FRET Mcl-1/Bid-Dy647 peptide binding, 1536-well | inhibition, % at 21.7 µM | actives 0.97% (n = 220,000) | AID 1021;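 active = compounds that cut the binding signal by more than half at the single screening dose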;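 also: His-tagged Mcl-1 with europium anti-His antibody binding Bid BH3 peptide; 0% = Mcl-1 plus peptide wells and 100% = peptide-only wells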
GLD-1 RNA inh: GLD-1-TGE RNA interaction inhibition (C. elegans); actives 0.44% (n = 320,000); inhibition, % at 5.96 µM; Q17339; AID 2280; purified GLD-1 + fluorescein TGE RNA, fluorescence polarization;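 active = percent inhibition above a per-plate cutoff, the plate mean of test compounds plus 3 SD, cut at about 30% in these data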;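 also: 0% = DMSO wells with GLD-1 and probe and 100% = wells lacking GLD-1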
Target sequence (Q17339 whole entry, looked up): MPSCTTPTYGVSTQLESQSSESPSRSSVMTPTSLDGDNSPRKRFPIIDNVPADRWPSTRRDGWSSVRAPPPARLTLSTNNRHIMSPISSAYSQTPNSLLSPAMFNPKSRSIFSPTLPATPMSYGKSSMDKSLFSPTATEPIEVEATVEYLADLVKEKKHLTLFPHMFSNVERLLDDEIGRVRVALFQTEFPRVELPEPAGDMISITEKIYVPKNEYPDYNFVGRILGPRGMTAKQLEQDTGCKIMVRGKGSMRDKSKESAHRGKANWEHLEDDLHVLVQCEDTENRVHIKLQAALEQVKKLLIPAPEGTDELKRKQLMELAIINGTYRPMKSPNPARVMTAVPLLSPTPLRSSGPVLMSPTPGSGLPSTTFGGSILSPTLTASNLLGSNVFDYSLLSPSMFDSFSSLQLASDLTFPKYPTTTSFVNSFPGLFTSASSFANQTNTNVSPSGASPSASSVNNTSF
Bcl-xL conf: Bcl-xL (human) inhibition, MCL1 counter-screen confirmation; shares compounds with MCL1-BIM inh; GST-Bcl-xL / FITC-Bim BH3 peptide FP binding; inhibition, % at 10.9 µM; actives 54% (n = 1,700);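 active = inhibition above a cutoff equal to the mean inhibition of all tested compounds plus 3 SD, cut at about 30% in these data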;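 also: 0% = DMSO wells and 100% = unlabeled Bim BH3 control peptide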
MCL1 inh confirm: confirmation of human MCL1 and BIM-BH3 interaction inhibitors | GST-MCL1 / FITC-Bim-BH3 fluorescence polarization | shares compounds with MCL1-BIM inh | inhibition, % at 10.9 µM | AID 2168 | actives 61% (n = 1,700);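 active = inhibition above the average of all tested compounds plus 3 SD, cut at about 40% in these data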;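 also: 0% = DMSO wells and 100% = unlabeled Bim-BH3 control peptide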
* marks the source's active call; other numbers are inactive results. The list is not random: actives were taken first. Their share in the collection is about 2.3%.

`Cn1c(N)c(C(=O)CSc2nc3ccccc3[nH]2)c(=O)n(C)c1=O` gave Bcl-xL primary 3, MCL1-BIM inh -2, Mcl1-Noxa inh 10, Mcl1 Bid PPI -12 and GLD-1 RNA inh 5.
For CCSc1nnc(SCC(=O)Nc2cc(C)on2)s1 the results were GLD-1 RNA inh -1.
COc1ccc(NCc2ccsc2)cc1 was read as Bcl-xL primary 1, MCL1-BIM inh 4 and GLD-1 RNA inh -1.
Screening COc1ccc2ccccc2c1CNCCN1CCOCC1 returned Bcl-xL primary 4, MCL1-BIM inh 15 and GLD-1 RNA inh 11.
`COc1cccc(/C=N/NC(=S)Nc2cccc(C(=O)O)c2)c1O` gave Bcl-xL primary 13, MCL1-BIM inh 56*, Mcl1-Noxa inh 34, Mcl-1 Bim block -2, Mcl1 Bid PPI -22, GLD-1 RNA inh -7, Bcl-xL conf 22 and MCL1 inh confirm 72*.
Screening N=c1c(C(=O)NCc2ccco2)cc2c(=O)n3ccccc3nc2n1C1CCCC1 returned Bcl-xL primary 54*, MCL1-BIM inh 63*, GLD-1 RNA inh 22, Bcl-xL conf 157* and MCL1 inh confirm 194*.
Cc1ccc(N2C(=O)[C@@H]3[C@H](C2=O)C2CCCN2[C@@H]3C(=O)c2ccccc2)cc1 (stereo not given in full) was read as Bcl-xL primary 78*, MCL1-BIM inh 81*, Mcl1-Noxa inh 24, Mcl-1 Bim block 0, Mcl1 Bid PPI -8, GLD-1 RNA inh 48*, Bcl-xL conf 64* and MCL1 inh confirm 76*.
For O=c1[nH]c(C(Cl)Cl)nc2sc3c(c12)CCN(Cc1ccccc1)C3 the results were Bcl-xL primary 78*, MCL1-BIM inh 102*, Mcl1-Noxa inh 94*, Mcl-1 Bim block 3, Mcl1 Bid PPI 4, GLD-1 RNA inh 23, Bcl-xL conf 56* and MCL1 inh confirm 78*.
`COc1ccc(/C=N/N=C2/CC(C)(C)Cc3n[nH]c(=O)cc32)cc1` gave Bcl-xL primary 138*, MCL1-BIM inh 155*, Mcl1-Noxa inh 17, Mcl-1 Bim block 1, Mcl1 Bid PPI -47, GLD-1 RNA inh 120*, Bcl-xL conf 49* and MCL1 inh confirm 63*.
`COc1ccc(OC)c2[nH]c(=O)c(CCNS(=O)(=O)c3ccc(Cl)cc3)cc12` gave Bcl-xL primary 1, MCL1-BIM inh 44*, Mcl1-Noxa inh 11, Mcl-1 Bim block -2, Mcl1 Bid PPI -9, GLD-1 RNA inh -11, Bcl-xL conf 6 and MCL1 inh confirm 3.
`N#Cc1c(-c2ccc(F)cc2)cc(-c2cccnc2)nc1N` gave Bcl-xL primary 0, MCL1-BIM inh 4, Mcl1-Noxa inh -122, Mcl-1 Bim block -2, Mcl1 Bid PPI 7 and GLD-1 RNA inh -1.
Cc1ccc(NC(=O)c2ccccc2N(C)S(=O)(=O)c2ccccc2)c(C)c1 was read as Bcl-xL primary 0, MCL1-BIM inh -5, Mcl1-Noxa inh 6, Mcl-1 Bim block -3, Mcl1 Bid PPI 2 and GLD-1 RNA inh 2.
For CCOC(=O)c1nnn(CC(=O)Nc2ccccc2)c1C(=O)OCC the results were Bcl-xL primary 0, MCL1-BIM inh -2, Mcl1-Noxa inh 8, Mcl-1 Bim block -3, Mcl1 Bid PPI -30 and GLD-1 RNA inh 7.
CC(C)c1ccc(OCCCCN2CCCCC2)cc1 was read as Bcl-xL primary -1, MCL1-BIM inh 0 and GLD-1 RNA inh 1.
`CC(C)(C)OC(=O)N[C@@H](Cc1ccccc1)C(=O)N1CCC(C(=O)NCC(=O)O)CC1` gave Bcl-xL primary 3, MCL1-BIM inh 0 and GLD-1 RNA inh 1.
NC(=O)c1ccsc1N was read as Bcl-xL primary 177*, MCL1-BIM inh 189*, Mcl1-Noxa inh 24, Mcl-1 Bim block 0, Mcl1 Bid PPI -17, GLD-1 RNA inh 119*, Bcl-xL conf 11 and MCL1 inh confirm 2.
Cc1ccc(NC(=O)Cn2cccc2)cc1C was read as Bcl-xL primary 3, MCL1-BIM inh 3, Mcl1-Noxa inh -7, Mcl-1 Bim block 0, Mcl1 Bid PPI -28 and GLD-1 RNA inh 4.
Screening Cc1cc(/C=C(\C#N)c2nc3ccccc3[nH]2)c(C)n1C returned Bcl-xL primary 110*, MCL1-BIM inh 122*, Mcl1-Noxa inh 37, Mcl-1 Bim block -3, Mcl1 Bid PPI -80, GLD-1 RNA inh 133*, Bcl-xL conf 127* and MCL1 inh confirm 149*.
Screening CCCCCC1CCC(C(=O)N2CCOCC2)CC1 (stereo not given) returned Bcl-xL primary 1, MCL1-BIM inh 2 and GLD-1 RNA inh -5.
For Cc1ccc2[nH]c(=O)c(C3C(C#N)=C(N)Oc4c3ccc3cccnc43)cc2c1 (stereo not given) the results were Bcl-xL primary 13, MCL1-BIM inh 44*, Mcl1-Noxa inh 33, Mcl-1 Bim block 0, Mcl1 Bid PPI 60*, GLD-1 RNA inh -1, Bcl-xL conf 37* and MCL1 inh confirm 58*.
`CN(C)c1ccc2nc3c(=O)[nH]c(=O)nc-3n(CC(O)C(O)C(O)CO)c2c1` (stereo not given) gave Bcl-xL primary 190*, MCL1-BIM inh active, GLD-1 RNA inh 163*, Bcl-xL conf 150* and MCL1 inh confirm 174*.
CC(C)(C)c1cc[n+](-c2nc([O-])sc2C=O)cc1 was read as Bcl-xL primary 19, MCL1-BIM inh 19, Mcl1-Noxa inh 5, Mcl-1 Bim block -8, Mcl1 Bid PPI -8 and GLD-1 RNA inh 2.
`O=C(COC(=O)CCSc1ccc(F)cc1)NCc1ccc(F)cc1` gave GLD-1 RNA inh 0.
Screening CCCc1nc2ccc(N)cc2c(=O)n1Cc1ccccc1Cl returned Bcl-xL primary 1, MCL1-BIM inh 2 and GLD-1 RNA inh 0.
Screening CCOC(=O)C1CCCN(Cc2c(C(=O)N3CCOCC3)nc3ccccn23)C1 (stereo not given) returned Bcl-xL primary 2, MCL1-BIM inh 5, Mcl1-Noxa inh 8, Mcl-1 Bim block -1, Mcl1 Bid PPI -70 and GLD-1 RNA inh 0.
For CC1=NN(c2cccc(C(=O)O)c2)C(=O)/C1=C\C=C\c1ccco1 the results were Bcl-xL primary 26, MCL1-BIM inh 81*, Mcl1-Noxa inh 98*, Mcl-1 Bim block 0, Mcl1 Bid PPI -16, GLD-1 RNA inh -2, Bcl-xL conf 30* and MCL1 inh confirm 68*.
